Source: PubChem BioAssay (Tox21)
Records with an inconclusive call do not appear. Calls of active or inactive are those of the source. Unless noted, calls come from the whole dose curve.

Legend:
[1] = Nuclear factor erythroid 2-related factor 2/antioxidant responsive element (Nrf2/ARE) small molecule agonists: qHTS cell viability counter screen in human keratinocytes (AID 1919968; active = well fitted curve in the direction sought with a large enough effect in the repeat runs; an effect the other way counts as inactive or inconclusive; note: nearly all actives have a fitted effect of over 55% in size)
Outline: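 HaCaT ARE reporter line, 1,500 cells/well; 5 h settle, 37 C/5% CO2; cpd in DMSO pinned; 23 h exposure; CellTiter-Fluor, 1 h; fluorescence.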

[2] = Nuclear factor erythroid 2-related factor 2/antioxidant responsive element (Nrf2/ARE) small molecule agonists: luciferase reporter gene qHTS assay in human keratinocytes (AID 1919969); note: nearly all actives have a fitted effect of over 35% in size
[3] = target: Gonadotropin-releasing hormone receptor (Homo sapiens) (UniProt P30968); test: Human gonadotropin-releasing hormone receptor (GnRHR) small molecule agonists, calcium flux assay in GnRHR-HEK293 cells (AID 1920063); note: nearly all actives have a fitted effect of over 35% in size
Gonadotropin-releasing hormone receptor (Homo sapiens), sequence (P30968 whole entry, looked up): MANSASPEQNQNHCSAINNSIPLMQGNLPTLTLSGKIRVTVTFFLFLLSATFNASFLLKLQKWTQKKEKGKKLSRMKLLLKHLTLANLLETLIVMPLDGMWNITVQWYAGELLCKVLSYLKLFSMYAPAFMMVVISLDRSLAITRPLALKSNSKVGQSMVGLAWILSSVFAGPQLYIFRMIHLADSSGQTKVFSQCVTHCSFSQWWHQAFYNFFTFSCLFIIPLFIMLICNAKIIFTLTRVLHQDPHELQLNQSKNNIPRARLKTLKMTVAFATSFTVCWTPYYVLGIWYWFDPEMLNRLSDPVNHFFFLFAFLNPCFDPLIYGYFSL
Outline: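 GnRHR-HEK293, 1500 cells/well, 18 h 37 C/5% CO2; Ca dye 1 h 37 C; cpd pinned (DMSO), agonist mode; kinetic FL 480/540, 3 min, 1 s reads; 15 conc, n=3.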

[4] = target: KiSS-1 receptor (Homo sapiens) (UniProt Q969F8); test: Human kisspeptin (KISS1R) small molecule agonists, calcium flux assay in KISS1R-HEK293 cells (AID 1920064; active = well fitted curve in the direction sought with a large enough effect in the repeat runs; an effect the other way counts as inactive or inconclusive)
KiSS-1 receptor (Homo sapiens), sequence (Q969F8 whole entry, looked up): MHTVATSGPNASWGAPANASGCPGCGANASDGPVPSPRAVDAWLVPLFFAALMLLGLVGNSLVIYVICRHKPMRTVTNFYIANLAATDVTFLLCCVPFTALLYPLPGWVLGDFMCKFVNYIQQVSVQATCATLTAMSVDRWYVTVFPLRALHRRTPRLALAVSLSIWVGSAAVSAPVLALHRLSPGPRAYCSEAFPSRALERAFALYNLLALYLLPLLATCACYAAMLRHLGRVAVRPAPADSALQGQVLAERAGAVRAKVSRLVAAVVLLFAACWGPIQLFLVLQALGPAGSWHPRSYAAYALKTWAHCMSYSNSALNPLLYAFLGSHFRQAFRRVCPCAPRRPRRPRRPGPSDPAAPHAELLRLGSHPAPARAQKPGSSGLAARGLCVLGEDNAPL
Outline: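 Stable human KISS1R HEK293 line; 18 h plating, 37 C/5% CO2; calcium dye 1 h 37 C; compound pin transfer; kinetic fluorescence Ex/Em 480/540, 3 min.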

[5] = G protein-coupled receptor (GPCR) small molecule agonists, calcium flux assay: HEK293 wild type cell line counter screen (AID 1920065)
Outline: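 Kinetic fluorescence at Ex/Em 480/540, recorded every second over 3 min, served as the read-out after compound addition. Each compound was tested at 15 concentrations in triplicate on cells pre-loaded with calcium dye for 1 h.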

[6] = p53 small molecule agonists, cell-based qHTS assay with human liver microsomes (AID 1963577);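 note: p53 response element beta-lactamase reporter cells with liver microsomes plus NADPH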
Outline: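 HLM-supplemented p53RE-bla reporter assay: 16 h compound exposure at 37 C, microsomes and NADPH each 0.5 mg/mL final, read by fluorescence intensity.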

[7] = p53 small molecule agonists, cell-based qHTS assay with rat liver microsomes (AID 1963578)
Outline: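 Quantitative HTS of the Tox21 10K library: p53RE-bla cells, rat liver microsomes plus NADPH at 0.5 mg/mL final each, 16 h at 37 C, beta-lactamase fluorescence detection.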

[8] = p53 small molecule agonists, cell-based qHTS assay with human liver microsomes: qHTS cell viability counter screen (AID 1963579); note: nearly all actives have a fitted effect of over 45% in size
Outline: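 Viability of p53RE-bla cells is measured as CellTiter-Glo luminescence following a 16 h, 37 C incubation with compound, liver microsomes from human donors and NADPH.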

[9] = p53 small molecule agonists, cell-based qHTS assay with rat liver microsomes: qHTS cell viability counter screen (AID 1963580); note: nearly all actives have a fitted effect of over 45% in size
Outline: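 Viability is assessed in parallel with the p53 reporter read: HCT-116 p53RE-bla cells receive compounds plus rat microsomes and NADPH (0.5 mg/mL final apiece), incubate 16 h at 37 C, and then CellTiter-Glo luminescence is recorded.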

[10] = p53 small molecule agonists, cell-based qHTS assay: qHTS cell viability counter screen (AID 1963581); note: nearly all actives have a fitted effect of over 45% in size
Outline: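 HCT-116 p53RE-bla cells, 4,000/well, plated 5 h before compound pin transfer; 16 h at 37 C; bla substrate 2 h RT; then CellTiter-Glo, 30 min RT, luminescence.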

[11] = p53 small molecule agonists, cell-based qHTS assay (AID 1963582; active = well fitted activation curve with a large enough effect in the signal ratio in the repeat runs, not every such curve was filed as active; the % refers to the signal ratio)
Outline: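 Reporter line: p53RE-bla. Pre-incubation 5 h, 37 C, 5% CO2; compound (DMSO, pin tool) 16 h, 37 C; B/G FRET substrate 2 h RT; fluorescence intensity read.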

[12] = target: 5-hydroxytryptamine receptor 2A (Homo sapiens) (UniProt P28223); test: 5-hydroxytryptamine receptor 2A (HTR2A) small molecule antagonists, cell-based qHTS assay (AID 1963586); note: nearly all actives have a fitted effect of over 45% in size
5-hydroxytryptamine receptor 2A (Homo sapiens), sequence (P28223 whole entry, looked up): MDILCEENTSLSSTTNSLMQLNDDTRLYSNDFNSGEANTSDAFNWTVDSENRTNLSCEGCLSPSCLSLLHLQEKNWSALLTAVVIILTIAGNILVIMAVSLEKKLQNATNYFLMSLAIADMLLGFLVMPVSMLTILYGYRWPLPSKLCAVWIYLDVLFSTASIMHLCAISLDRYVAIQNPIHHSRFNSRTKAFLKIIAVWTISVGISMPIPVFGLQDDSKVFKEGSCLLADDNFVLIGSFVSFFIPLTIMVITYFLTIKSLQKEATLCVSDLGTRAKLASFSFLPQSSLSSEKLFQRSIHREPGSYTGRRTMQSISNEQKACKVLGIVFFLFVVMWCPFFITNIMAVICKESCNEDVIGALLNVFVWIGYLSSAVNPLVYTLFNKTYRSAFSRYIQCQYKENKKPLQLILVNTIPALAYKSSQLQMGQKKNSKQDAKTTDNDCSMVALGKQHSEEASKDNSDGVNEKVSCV
Outline: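 Antagonist-mode intracellular calcium assay: DOI (4 nM) added after 5 min compound pre-incubation at room temperature to dye-loaded HTR2A-CHO cells. Fluorescence followed for 3 min, sampled every second.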

[13] = target: 5-hydroxytryptamine receptor 2A (Homo sapiens) (UniProt P28223); test: 5-hydroxytryptamine receptor 2A (HTR2A) small molecule agonists, cell-based qHTS assay (AID 1963587); note: nearly all actives have a fitted effect of over 30% in size
Outline: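 CHO cells stably expressing human HTR2A, plated 18 h, loaded with calcium dye 1 h at 37 C. Agonist mode: compounds added and intracellular calcium fluorescence recorded kinetically for 2 min at 1 sec intervals.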

[14] = target: Muscarinic acetylcholine receptor M1 (Homo sapiens) (UniProt P11229); test: Cholinergic receptor muscarinic 1 (CHRM1) small molecule antagonists, cell-based qHTS assay (AID 1963588); note: nearly all actives have a fitted effect of over 40% in size
Muscarinic acetylcholine receptor M1 (Homo sapiens), sequence (P11229 whole entry, looked up): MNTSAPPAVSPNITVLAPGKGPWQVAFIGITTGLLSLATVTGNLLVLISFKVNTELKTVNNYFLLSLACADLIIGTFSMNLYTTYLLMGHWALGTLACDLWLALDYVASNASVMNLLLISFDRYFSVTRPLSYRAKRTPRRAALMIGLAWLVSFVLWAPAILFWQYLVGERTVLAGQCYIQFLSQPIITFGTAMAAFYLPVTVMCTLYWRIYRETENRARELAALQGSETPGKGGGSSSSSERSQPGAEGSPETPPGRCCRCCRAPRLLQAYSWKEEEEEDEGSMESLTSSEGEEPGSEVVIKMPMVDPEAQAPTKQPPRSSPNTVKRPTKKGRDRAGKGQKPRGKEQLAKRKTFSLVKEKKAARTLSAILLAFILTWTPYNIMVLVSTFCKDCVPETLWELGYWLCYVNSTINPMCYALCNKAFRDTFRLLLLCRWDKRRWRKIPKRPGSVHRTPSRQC
Outline: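 CHRM1-CHO calcium-flux assay, antagonist mode. Cells were seeded 18 h, dye-loaded 1 h at 37 C and given compound for 5 min at RT, then acetylcholine was added at 50nM. FDSS fluorescence was read 3 min; 15 concentrations, three runs.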

[15] = target: Muscarinic acetylcholine receptor M1 (Homo sapiens) (UniProt P11229); test: Cholinergic receptor muscarinic 1 (CHRM1) small molecule agonists, cell-based qHTS assay (AID 1963589); note: nearly all actives have a fitted effect of over 35% in size
Outline: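 Human M1 in stable CHO line; 18 h plating, 1 h dye load 37 C; cpd added (agonist mode); Ca2+ fluorescence kinetic read, 1 s intervals; 15 conc, 3 runs.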

[16] = cAMP Responsive Elements (CRE) small molecule antagonists, cell-based qHTS assay (AID 1963591; active = well fitted inhibition curve with a large enough effect in the signal ratio in the repeat runs, not every such curve was filed as active; the % refers to the signal ratio)
Outline: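 Beta-lactamase reporter read by FRET substrate (LiveBLAzer B/G) after 2 h at room temperature. CRE-bla HEK293T cells had received compound plus 0.25 uM (final) NKH477 for 3 h at 37 °C.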

[17] = target: Beta-2 adrenergic receptor (Homo sapiens) (UniProt P07550); test: Adrenergic beta2 receptor (ADRB2) small molecule antagonists, cell-based qHTS assay (AID 1963592); note: series mostly up to about 92 µM; nearly all actives have a fitted effect of over 50% in size
Beta-2 adrenergic receptor (Homo sapiens), sequence (P07550 whole entry, looked up): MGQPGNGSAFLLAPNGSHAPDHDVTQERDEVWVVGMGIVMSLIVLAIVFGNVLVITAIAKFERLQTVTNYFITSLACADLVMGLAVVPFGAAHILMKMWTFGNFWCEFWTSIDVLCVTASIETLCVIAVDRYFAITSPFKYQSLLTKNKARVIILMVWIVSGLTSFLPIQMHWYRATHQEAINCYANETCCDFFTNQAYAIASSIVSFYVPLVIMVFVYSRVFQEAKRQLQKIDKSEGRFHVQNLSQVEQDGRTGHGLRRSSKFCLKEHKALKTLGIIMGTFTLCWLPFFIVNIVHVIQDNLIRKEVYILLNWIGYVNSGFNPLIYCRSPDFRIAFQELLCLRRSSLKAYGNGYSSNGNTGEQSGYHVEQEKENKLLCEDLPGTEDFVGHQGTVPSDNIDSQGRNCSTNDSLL
Outline: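 Cells (CHO, stable ADRB2 overexpression) incubated 18-20hr at 37C; compounds added from DMSO; agonist mix (1nM isoproterenol, 100uM IBMX, 25uM Ro-20-1724) added; 0.5hr RT; d2-cAMP and anti-cAMP-cryptate added; 1hr RT; 665/615 nm read.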

[18] = target: D(2) dopamine receptor (Homo sapiens) (UniProt P14416); test: Dopamine D2 receptor (DRD2) small molecule agonists, cell-based qHTS assay (AID 1963594); note: nearly all actives have a fitted effect of over 35% in size
D(2) dopamine receptor (Homo sapiens), sequence (P14416 whole entry, looked up): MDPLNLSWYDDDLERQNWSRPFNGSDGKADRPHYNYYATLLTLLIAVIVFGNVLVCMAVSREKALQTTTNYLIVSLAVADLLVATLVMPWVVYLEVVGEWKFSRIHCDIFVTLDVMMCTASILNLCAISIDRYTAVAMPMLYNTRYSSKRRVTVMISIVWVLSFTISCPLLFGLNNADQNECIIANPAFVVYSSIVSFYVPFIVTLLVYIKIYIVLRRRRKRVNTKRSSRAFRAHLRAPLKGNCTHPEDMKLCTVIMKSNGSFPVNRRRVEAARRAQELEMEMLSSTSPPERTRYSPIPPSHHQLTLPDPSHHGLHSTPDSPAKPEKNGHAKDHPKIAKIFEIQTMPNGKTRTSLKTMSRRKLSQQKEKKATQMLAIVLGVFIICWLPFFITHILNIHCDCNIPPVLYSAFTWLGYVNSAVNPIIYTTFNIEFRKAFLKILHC
Outline: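 HEK293 cells stably expressing human DRD2, pre-treated with PDE inhibitor Ro20-1724 (0.1 mM final) and compound 10 min at room temperature, then stimulated with NKH477 (200nM […]) for 30 min. cAMP read by HTRF (665/620 nm).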

[19] = target: D(2) dopamine receptor (Homo sapiens) (UniProt P14416); test: Dopamine D2 receptor (DRD2) small molecule antagonists, cell-based qHTS assay (AID 1963595; active = well fitted inhibition curve with a large enough effect in the signal ratio in the repeat runs, with a control signal flat; the % refers to the signal ratio)
Outline: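 HTRF cAMP read-out at 665 and 620 nm emission (340 nm excitation). Antagonist mode: compounds were tested against 12 nM quinpirole in DRD2-HEK293 cells, with 200 nM NKH477 raising cAMP and 0.1 mM Ro20-1724 blocking its breakdown.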

[20] = cAMP Responsive Elements (CRE) small molecule agonists, cell-based qHTS assay (AID 1963590)
Outline: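 HEK 293T CRE-bla, 2,000 cells/well, 18 h preincubation 37 C/5% CO2; cpds (DMSO) pinned, 3 h; LiveBLAzer B/G FRET substrate, 2 h RT.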
% is set by controls: 0 for no effect and ±100 for the full control effect.

NCc1ccc(S(N)(=O)=O)cc1
inactive: Potency [1] | Potency [2] | Potency [3] | Potency [4] | Potency [5] | Potency [6] | Potency [7] | Potency [8] | Potency [9] | Potency [10] | Potency [11] | Potency [12] | Potency [13] | Potency [14] | Potency [15] | Potency [16] | Potency [17] | Potency [18] | Potency [19]

CC(=O)O[C@@H]1C[C@@H]2CC[C@@]1(C)C2(C)C
inactive: Potency [1] | Potency [2] | Potency [3] | Potency [4] | Potency [5] | Potency [6] | Potency [7] | Potency [8] | Potency [9] | Potency [10] | Potency [11] | Potency [12] | Potency [13] | Potency [14] | Potency [20] | Potency [16] | Potency [17] | Potency [18] | Potency [19]

C=C(C)[C@@H]1CCC2=CCC[C@@H](C)[C@]2(C)C1
inactive: Potency [1] | Potency [2] | Potency [3] | Potency [4] | Potency [5] | Potency [6] | Potency [7] | Potency [8] | Potency [9] | Potency [10] | Potency [11] | Potency [12] | Potency [13] | Potency [14] | Potency [15] | Potency [16] | Potency [17] | Potency [18] | Potency [19]

COc1cc(C(=O)N2CCCCCCC2)cc(OC)c1OC
inactive: Potency [1] | Potency [2] | Potency [3] | Potency [4] | Potency [5] | Potency [6] | Potency [7] | Potency [8] | Potency [9] | Potency [10] | Potency [11] | Potency [12] | Potency [13] | Potency [14] | Potency [20] | Potency [16] | Potency [17] | Potency [19]

Cc1ccc(-c2ccccc2C#N)cc1
inactive: Potency [1] | Potency [2] | Potency [3] | Potency [4] | Potency [5] | Potency [6] | Potency [7] | Potency [8] | Potency [9] | Potency [10] | Potency [11] | Potency [12] | Potency [13] | Potency [14] | Potency [15] | Potency [16] | Potency [17] | Potency [19]

CC(C=O)c1ccccc1 (configuration not stated)
inactive: Potency [1] | Potency [2] | Potency [3] | Potency [4] | Potency [5] | Potency [6] | Potency [7] | Potency [8] | Potency [9] | Potency [10] | Potency [11] | Potency [12] | Potency [13] | Potency [14] | Potency [20] | Potency [16] | Potency [18] | Potency [19]

CCC(C)c1ccccc1 (configuration not stated)
inactive: Potency [1] | Potency [2] | Potency [3] | Potency [4] | Potency [5] | Potency [6] | Potency [7] | Potency [8] | Potency [9] | Potency [10] | Potency [11] | Potency [12] | Potency [13] | Potency [14] | Potency [20] | Potency [16] | Potency [17] | Potency [19]

c1ccc(CSCc2ccccc2)cc1
inactive: Potency [1] | Potency [2] | Potency [3] | Potency [4] | Potency [5] | Potency [6] | Potency [7] | Potency [8] | Potency [9] | Potency [10] | Potency [11] | Potency [12] | Potency [13] | Potency [14] | Potency [20] | Potency [16] | Potency [17] | Potency [18] | Potency [19]

NC(=S)Nc1cccc2ccccc12
inactive: activity change, negative = cytotoxicity [1] -1.52% [at 8.39 µM] | activity, positive = activation [2] -4.89% [at 8.39 µM] | activity change [3] 0.074% [at 5.22 µM, active compounds read high] | activation [4] 6.64% [at 6.97 µM] | activation [5] -0.659% [at 5.23 µM] | activation [6] 6% [at 5.99 µM] | activation [7] 0.459% [at 5.99 µM] | activity change, negative = cytotoxicity [8] 3.12% [at 5.99 µM] | activity change, negative = cytotoxicity [9] 8.96% [at 5.99 µM] | activity change, negative = cytotoxicity [10] 19.8% [at 5.99 µM] | activation [11] -2.75% [at 5.99 µM] | activity, negative = inhibition [12] 12.8% [at 5.62 µM] | activation [13] 1.75% [at 7.02 µM] | activity, negative = inhibition [14] -5.9% [at 5.58 µM] | activation [20] -1.04% [at 8.39 µM] | activity change, negative = inhibition [16] 1.21% [at 8.39 µM] | activity change, negative = inhibition [17] -15.5% [at 8.39 µM] | activation [18] 2.03% [at 8.39 µM] | activity change, negative = inhibition [19] -0.294% [at 8.38 µM]

CC1OC1C1CCC2(C)OC2C1 (configuration not stated)
inactive: Potency [1] | Potency [2] | Potency [3] | Potency [4] | Potency [5] | Potency [6] | Potency [7] | Potency [8] | Potency [9] | Potency [10] | Potency [11] | Potency [12] | Potency [13] | Potency [14] | Potency [20] | Potency [16] | Potency [17] | Potency [18] | Potency [19]

Cc1ccc(C(C)c2ccc(C)c(C)c2)cc1C
inactive: Potency [1] | Potency [2] | Potency [3] | Potency [4] | Potency [5] | Potency [6] | Potency [7] | Potency [8] | Potency [9] | Potency [10] | Potency [11] | Potency [12] | Potency [13] | Potency [14] | Potency [20] | Potency [16] | Potency [17] | Potency [18] | Potency [19]

CCOC(=O)NCCC[Si](OCC)(OCC)OCC
inactive: Potency [1] | Potency [2] | Potency [3] | Potency [4] | Potency [5] | Potency [6] | Potency [7] | Potency [8] | Potency [9] | Potency [10] | Potency [11] | Potency [12] | Potency [13] | Potency [14] | Potency [20] | Potency [16] | Potency [17] | Potency [18] | Potency [19]

C=CCOCC(CC)(CO)COCC=C
inactive: Potency [1] | Potency [2] | Potency [3] | Potency [4] | Potency [5] | Potency [6] | Potency [7] | Potency [8] | Potency [9] | Potency [10] | Potency [11] | Potency [12] | Potency [13] | Potency [14] | Potency [20] | Potency [16] | Potency [17] | Potency [18] | Potency [19]

Nc1ccc(NCCO)c([N+](=O)[O-])c1
inactive: Potency [1] | Potency [2] | Potency [3] | Potency [4] | Potency [5] | Potency [6] | Potency [7] | Potency [8] | Potency [9] | Potency [10] | Potency [11] | Potency [12] | Potency [14] | Potency [15] | Potency [20] | Potency [16]

CN1CCCC1=O
inactive: Potency [1] | Potency [2] | Potency [3] | Potency [4] | Potency [5] | Potency [6] | Potency [7] | Potency [8] | Potency [9] | Potency [10] | Potency [11] | Potency [12] | Potency [13] | Potency [20] | Potency [16] | Potency [17] | Potency [18] | Potency [19]
